# The supplement of paper PMC12632987
# B1: GBRAPL2_53_7358 (protein)
# chain: MLVVEIAHPDPAVVKEAAKKILAVIKEDGVEAKVTVTTENGEVKVLTGDIDKIEAEVTALAAKQPVLISIELPDSAEETVEKMEDIALEAGATVSVYREP
# B2: GBRAPL2_53_7367 (protein)
# chain: MTLVEVEHPDKEKLLKAAEKIAEIAKKLGVNITVIFVKSDGSVERFTANAEEALKIAREKIKEGDVIIEVELEDSQEEALEEIIDAAAEAGAVVSVEKLP
# B3: GBRAPL2_53_7365 (protein)
# chain: MTLVEVEHVDPEKMRAAAKKIAEVAKKHGLKIKVVFVDDEANVTEVTANAEEALKIAEEWIEKGHVILEVELPDDLEEVKEEIIDIAAEEGAVVSVEELE
# B4: GBRAPL2_53_7357 (protein)
# chain: MLRLSIAHPDPAVVAEALRRIFEILREAGVEAEVVVTLEDGTVVRLTGDLDEIEARVTELAAKQPVLVDIYMPDSAEETVEEMEDAALDAGATVSVERVP
# B5: GBRAPL2_53_7361 (protein)
# chain: MIEIDIAHPDPAVVKKAAEKIFDVAEENGVEVEVEVTTEDGTVTRLTGSIEEIREKVTAMAAKQPVLITIYLPDEAEETAEEIEDIALEEGATVSREVLP
# B6: GBRAPL2_53_7360 (protein)
# chain: MIVIDIAHPDKEVVKKAAEKIFDIVKEAGVEVEVTVTTEDGKVEKLTGSVDDIKAKVTELAAKQPVLIEITLPDSAKETAEKIVDVALEEGATVSVEELE
# B7: GBRAPL2_54_7371 (protein)
# chain: ETTVEIEATFLAEGTPEELARVRAVALEELEELKKELKEKFGAESEISAEEEDGVLSVTVTITTKKENLDEVLDLLEATRDRIAARTGLPVALVIGIKEL
# B8: GBRAPL2_53_7366 (protein)
# chain: MTEVEIEHPDKEKMLKAAKKVFELVKERNLKVTVIYVDENANVTRVTANAEEALKIAEEWIEKGDVILEVILPDSEEELKEKIIDIAAENGAVVSVEELE
# B9: GBRAPL2_54_7370 (protein)
# chain: ETIIEIEATFIAEGSEEELEEVEKVALEKLAELSEKLKKEFGAESEISSERENGVLSVTVKITTKKEDLDKVLDLLEETRDEISKETGKKVSLVIGIKEL
# B10: GBRAPL2_53_7363 (protein)
# chain: MYEVEVEHPDKEKLLRAAEKIAEIAEKHGLKITVTFVKEDATVEVHTADAKEALKIAKENIEKGDVILTVRLPDSLEEVREELIDAAAEEGAVVSVTELP
# B11: GBRAPL2_54_7368 (protein)
# chain: MIEVEITVVMKRENFLKHKELIKKILLEKVEELKKEHPDLIEKILEIEEEEYPDVGLLSIKILAKPEAEDLIRDLAEEIQKELEKKTGEKVHVVVAFGEL
# B12: GBRAPL2_54_7369 (protein)
# chain: MKIVEVTFVAEREFFLANRERIRAAALATYAELRKRLPDKVGELLSEEYSETPDYGSLSLDIEVDESALDEVIDAFEATRDALSAELGHPVHVVIGIGDK
# B13: GBRAPL2_54_7372 (protein)
# chain: MTIVEIEATFIAEGSDEELERIEEVALRELKKLAERLKKEFGAESEISSEREDGVLSVTVKITTEKENVDEVLDLLEETRERISRETGRPVSLVIGIKEL
# B14: GBRAPL2_53_7359 (protein)
# chain: MIEIDIAHPDKAVVKEAADKIFDVVEENGVEVEVTVTDENGTVTKLTGSVEEIREKVTAMAAKQPVLITIKLPDSAKETAEKIEDIALEKGATVSREELE
# B15: GBRAPL2_53_7362 (protein)
# chain: MWLVEVEHPDKEKLLKAAKEIFKIAKENGLKVTVKFVKEDGTVEEKTLNAEEALKYVEEKVKEGDVILEIELPDSLEEAKEKIIDAAAKHGAVVSVEELE
# B16: GBRAPL2_53_7364 (protein)
# chain: MYLVEVEHPDKEKLLKAAEEIAKIAKKHNLKITVIFVKEDGTVERYTANAEEALKIAKEWIEKGDVILEVKLPDSLEEVKEEIIDAAAKNGAVVSVEELE
# Target: GABARAPL2, P60520
# Sequence (P60520 whole entry, the tested form may be a part): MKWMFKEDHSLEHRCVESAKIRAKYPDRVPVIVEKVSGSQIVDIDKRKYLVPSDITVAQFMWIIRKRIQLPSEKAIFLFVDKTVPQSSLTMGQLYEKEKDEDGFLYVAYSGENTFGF
# Assay: median log2 fold change of GCK-ALFA target abundance (FLAG IP / Myc IP barcode read proportion) (log2 ratio); each designed protein is fused to an ALFA-tag nanobody in HEK293 cells to bring the named protein to FLAG-tagged glucokinase (GCK); Myc marks an untargeted standard; higher = target protein stabilised (more abundant)
# Conditions: target protein: 3xFLAG-MCP-GCK-ALFA reporter; HEK293 landing pad (RPLP)
# Summary of the method: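 HEK293 landing-pad cells received a recombined binder library fused to the ALFA nanobody and were induced with 2 μg mL^−1 doxycycline, then transfected with a plasmid encoding a FLAG-tagged target and a Myc-tagged standard. Lysates were collected after 48 h for anti-FLAG and anti-Myc immunoprecipitation, and the circular RNA barcodes were reverse transcribed, amplified and sequenced. Target abundance for each binder is the median log2 ratio of FLAG to Myc barcode read proportions. Barcodes had to reach a proportion of at least 10^−7 in both replicates, each binder needed at least 3 barcodes per replicate, a pseudocount of 10^−6 was applied, and the two replicates were pooled.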
row,Binder,median log2 fold change
1,B1,0.217
2,B2,0.299
3,B3,0.0119
4,B4,0.126
5,B5,0.219
6,B6,0.111
7,B7,-0.0591
8,B8,-0.0323
9,B9,-0.0409
10,B10,0.174
11,B11,-0.39
12,B12,-0.231
13,B13,0.186
14,B14,0.276
15,B15,0.16
16,B16,0.221
